Assay results: PubChem BioAssay AID1159580 (chemical genetic matrix, 2015)
Values joined by “and” are separate entries in the source; they are usually repeats but may differ in a detail not shown here. Identical values can stand only once. Among all 5,500 compounds or so, about 2,000 (36%) were called active. Inconclusive results (about 18%) are left out. No stated cut-off is given here; in the data, active means normalized growth mostly below about 0.91 (no sharp cut-off); inconclusive means no clear call, values can overlap the other calls; inactive means mostly above about 0.92. The list shows a part of the results. A structure can be active in one record and inactive in another.

Assay: chemical genetic growth profiling, strain panel (AID 1159580);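 further: tested at 20 µM; growth read once vehicle control cultures reached saturation at 30 °C; 1 = growth at the plate median or of vehicle wells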
Conditions: growth OD

Measured: normalized growth

Cc1nc2sccn2c(=O)c1CCN1CCC(=C(c2ccc(F)cc2)c2ccc(F)cc2)CC1
0.802 (active) and 0.999 (inactive): S. cerevisiae deletion strains, locus YDR150W, strain NUM1, stronger effect = lower value
0.637 (active) and 1.1 (inactive): S. cerevisiae deletion strains, locus YNL128W, strain TEP1, stronger effect = lower value
0.732 (active) and 0.816 (inactive): S. cerevisiae deletion strains, locus YNL153C, strain GIM3, stronger effect = lower value
0.206 (active) and 1.03 (inactive): S. cerevisiae deletion strains, locus YMR307W, strain GAS1, stronger effect = lower value
active: S. cerevisiae deletion strains, locus YBR021W, strain FUR4, stronger effect = lower value 0.338 | S. cerevisiae deletion strains, locus YCL029C, strain bik1, stronger effect = lower value 0.885 | S. cerevisiae deletion strains, locus YDL035C, strain GPR1, stronger effect = lower value 0.536 | S. cerevisiae deletion strains, locus YDL074C, strain BRE1, stronger effect = lower value 0.395 | S. cerevisiae deletion strains, locus YDL101C, strain DUN1, stronger effect = lower value 0.758 | S. cerevisiae deletion strains, locus YDL134C, strain PPH21, stronger effect = lower value 0.404 | S. cerevisiae deletion strains, locus YDL192W, strain arf1, stronger effect = lower value 0.844 | S. cerevisiae deletion strains, locus YDR162C, strain NBP2, stronger effect = lower value 0.0773 | S. cerevisiae deletion strains, locus YDR318W, strain mcm21, stronger effect = lower value 0.865 | S. cerevisiae deletion strains, locus YDR388W, stronger effect = lower value 0.222 | S. cerevisiae deletion strains, locus YDR502C, strain sam2, stronger effect = lower value 0.832 | S. cerevisiae deletion strains, locus YEL061C, strain CIN8, stronger effect = lower value 0.672 | S. cerevisiae deletion strains, locus YER002W, strain NOP16, stronger effect = lower value 1.21 [resistant] | S. cerevisiae deletion strains, locus YER155C, strain BEM2, stronger effect = lower value 0.897 | S. cerevisiae deletion strains, locus YER167W, strain BCK2, stronger effect = lower value 0.692 | S. cerevisiae deletion strains, locus YGL086W, strain mad1, stronger effect = lower value 0.808 | S. cerevisiae deletion strains, locus YGL248W, strain PDE1, stronger effect = lower value 0.511 | S. cerevisiae deletion strains, locus YGR078C, strain PAC10, stronger effect = lower value 0.695 | S. cerevisiae deletion strains, locus YGR135W, strain pre9, stronger effect = lower value 0.683 | S. cerevisiae deletion strains, locus YGR252W, strain gcn5, stronger effect = lower value 0.487 | S. cerevisiae deletion strains, locus YHR079C, strain IRE1 (second series), stronger effect = lower value 0.902 | S. cerevisiae deletion strains, locus YHR200W, strain rpn10, stronger effect = lower value 0.914 | S. cerevisiae deletion strains, locus YIL066C, strain RNR3, stronger effect = lower value 0.571 | S. cerevisiae deletion strains, locus YIL073C, strain SPO22, stronger effect = lower value 0.279 | S. cerevisiae deletion strains, locus YIR030C, strain dcg1, stronger effect = lower value 0.917 | S. cerevisiae deletion strains, locus YJL187C, strain SWE1 (second series), stronger effect = lower value 0.547 | S. cerevisiae deletion strains, locus YJR043C, strain POL32, stronger effect = lower value 0.69 | S. cerevisiae deletion strains, locus YKL190W, strain CNB1, stronger effect = lower value 0.604 | S. cerevisiae deletion strains, locus YKR001C, strain vps1, stronger effect = lower value 0.139 | S. cerevisiae deletion strains, locus YLR039C, strain RIC1, stronger effect = lower value 0.303 | S. cerevisiae deletion strains, locus YLR058C, strain SHM2, stronger effect = lower value 0.613 | S. cerevisiae deletion strains, locus YLR262C, strain YPT6, stronger effect = lower value 0.289 | S. cerevisiae deletion strains, locus YLR268W, strain sec22, stronger effect = lower value 0.624 | S. cerevisiae deletion strains, locus YLR330W, strain CHS5, stronger effect = lower value 0.833 | S. cerevisiae deletion strains, locus YLR342W, strain FKS1 (second series), stronger effect = lower value 0.56 | S. cerevisiae deletion strains, locus YLR418C, strain cdc73, stronger effect = lower value 0.451 | S. cerevisiae deletion strains, locus YML016C, strain PPZ1, stronger effect = lower value 0.65 | S. cerevisiae deletion strains, locus YML032C, strain rad52, stronger effect = lower value 0.825 | S. cerevisiae deletion strains, locus YMR223W, strain ubp8, stronger effect = lower value 0.816 | S. cerevisiae deletion strains, locus YNL067W, strain RPL9B, stronger effect = lower value 0.72 | S. cerevisiae deletion strains, locus YNL175C, strain NOP13, stronger effect = lower value 1.28 [resistant] | S. cerevisiae deletion strains, locus YNL197C, strain WHI3, stronger effect = lower value 1.19 [resistant] | S. cerevisiae deletion strains, locus YNL233W, strain BNI4, stronger effect = lower value 0.573 | S. cerevisiae deletion strains, locus YNL307C, strain MCK1, stronger effect = lower value 0.863 | S. cerevisiae deletion strains, locus YNL322C, strain KRE1, stronger effect = lower value 0.67 | S. cerevisiae deletion strains, locus YNR052C, strain pop2, stronger effect = lower value 0.773 | S. cerevisiae deletion strains, locus YOL006C, strain TOP1, stronger effect = lower value 0.138 | S. cerevisiae deletion strains, locus YOR061W, strain CKA2, stronger effect = lower value 0.646 | S. cerevisiae deletion strains, locus YOR069W, strain VPS5, stronger effect = lower value 0.861 | S. cerevisiae deletion strains, locus YOR184W, strain ser1, stronger effect = lower value 0.729 | S. cerevisiae deletion strains, locus YPL055C, strain LGE1, stronger effect = lower value 0.268 | S. cerevisiae deletion strains, locus YPR163C, strain tif3, stronger effect = lower value 0.722 | S. cerevisiae deletion strains, locus YPR167C, strain met16, stronger effect = lower value 0.906 | S. cerevisiae deletion strains, strain wtn01, stronger effect = lower value 0.776 | S. cerevisiae strains, strain wild type, stronger effect = lower value 0.592
0.65 (active) and 1.01 (inactive): S. cerevisiae deletion strains, locus YAL013W, strain DEP1, stronger effect = lower value
0.733 (active) and 1 (inactive): S. cerevisiae deletion strains, locus YMR263W, strain SAP30, stronger effect = lower value
0.132 (active) and 0.945 (inactive): S. cerevisiae deletion strains, locus YGR229C, strain SMI1, stronger effect = lower value
0.354 (active) and 0.987 (inactive): S. cerevisiae deletion strains, locus YJL095W, strain BCK1, stronger effect = lower value
inactive: S. cerevisiae deletion strains, locus YAL040C, strain CLN3, stronger effect = lower value 1 | S. cerevisiae deletion strains, locus YBR229C, strain ROT2, stronger effect = lower value 0.992 | S. cerevisiae deletion strains, locus YCL061C, strain MRC1 (second series), stronger effect = lower value 1 | S. cerevisiae deletion strains, locus YDL185W, strain tfp1, stronger effect = lower value 1.01 | S. cerevisiae deletion strains, locus YDR101C, strain arx1, stronger effect = lower value 0.945 | S. cerevisiae deletion strains, locus YDR363W, strain ESC2, stronger effect = lower value 1.01 | S. cerevisiae deletion strains, locus YER110C, stronger effect = lower value 1 | S. cerevisiae deletion strains, locus YGL078C, strain dbp3, stronger effect = lower value 1 | S. cerevisiae deletion strains, locus YHR079C, strain IRE1, stronger effect = lower value 0.959 | S. cerevisiae deletion strains, locus YHR094C, strain hxt1, stronger effect = lower value 1 | S. cerevisiae deletion strains, locus YIL125W, strain kgd1, stronger effect = lower value 1 | S. cerevisiae deletion strains, locus YJL134W, strain LCB3, stronger effect = lower value 1.01 | S. cerevisiae deletion strains, locus YJL168C, strain set2, stronger effect = lower value 0.998 | S. cerevisiae deletion strains, locus YJR066W, strain TOR1, stronger effect = lower value 0.965 | S. cerevisiae deletion strains, locus YKL009W, strain mrt4, stronger effect = lower value 0.967 | S. cerevisiae deletion strains, locus YKL068W, stronger effect = lower value 0.999 | S. cerevisiae deletion strains, locus YKL085W, strain MDH1 (second series), stronger effect = lower value 0.992 | S. cerevisiae deletion strains, locus YKL085W, strain MDH1, stronger effect = lower value 0.992 | S. cerevisiae deletion strains, locus YLR102C, strain apc9, stronger effect = lower value 0.999 | S. cerevisiae deletion strains, locus YLR113W, strain HOG1, stronger effect = lower value 0.979 | S. cerevisiae deletion strains, locus YLR371W, strain rom2, stronger effect = lower value 0.978 | S. cerevisiae deletion strains, locus YML124C, strain tub3, stronger effect = lower value 1 | S. cerevisiae deletion strains, locus YMR078C, strain ctf18, stronger effect = lower value 1 | S. cerevisiae deletion strains, locus YNL183C, strain NPR1, stronger effect = lower value 0.935 | S. cerevisiae deletion strains, locus YNL250W, strain rad50, stronger effect = lower value 0.988 | S. cerevisiae deletion strains, locus YNL271C, strain bni1, stronger effect = lower value 0.992 | S. cerevisiae deletion strains, locus YNL298W, strain CLA4, stronger effect = lower value 0.999 | S. cerevisiae deletion strains, locus YOL012C, strain htz1 0.498 | S. cerevisiae deletion strains, locus YOL147C, strain pex11, stronger effect = lower value 0.984 | S. cerevisiae deletion strains, locus YOR083W, strain WHI5 (second series), stronger effect = lower value 0.985 | S. cerevisiae deletion strains, locus YOR136W, strain idh2, stronger effect = lower value 0.94 | S. cerevisiae deletion strains, locus YOR144C, strain elg1, stronger effect = lower value 1.01 | S. cerevisiae deletion strains, locus YOR231W, strain MKK1, stronger effect = lower value 0.999 | S. cerevisiae deletion strains, locus YOR316C, strain cot1, stronger effect = lower value 0.996 | S. cerevisiae deletion strains, locus YPL256C, strain CLN2, stronger effect = lower value 0.962 | S. cerevisiae deletion strains, locus YPR119W, strain clb2, stronger effect = lower value 1.01 | S. cerevisiae deletion strains, locus YPR141C, strain kar3, stronger effect = lower value 0.997
0.65 (active) and 0.981 (inactive): S. cerevisiae deletion strains, locus YHR030C, strain SLT2, stronger effect = lower value
0.36 (active) and 0.998 (inactive): S. cerevisiae deletion strains, locus YJR075W, strain HOC1, stronger effect = lower value
